The source of these data is PubChem BioAssay (NCATS).

Each structure is given as a SMILES string. Records with an inconclusive call do not appear. A call without a number means that no potency is given here. Active and inactive are the calls of the source. Calls come from the whole dose curve; as a rule, active = well fitted inhibition curve with a large enough effect; inconclusive = small, poorly fitted or top-dose-only effect; inactive = flat fitted curve, though single readings scatter.
Potency is the fitted concentration of half-maximal effect.

The test system of the experiment is N140. The experiment is described as follows: qHTS profiling for inhibitors of Plasmodium falciparum proliferation (AID 504749). Note: nearly all actives have a fitted effect of over 60% in size. The settings on record: P. falciparum in erythrocytes, SYBR Green DNA, 72 h; series mostly up to 28.7 µM. The procedure, abridged: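 Three-day growth assay of blood-stage parasites in erythrocytes (0.3% parasitemia, 2.5% hematocrit) at 37 C, 5% CO2, quantified by SYBR Green DNA staining after overnight detergent lysis.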
With `S=C=Nc1ccc(N=C=S)cc1`, the Potency entry was “inactive”. On to `N=C(N)n1cccn1`, for which the Potency entry is “inactive”. For `Cc1cccc(C)c1NC(=O)NC1=CCCN1C`, the Potency entry is “inactive”. `Cc1cc(-c2ccc(N=Nc3ccc4c(S(=O)(=O)O)cc(S(=O)(=O)O)c(N)c4c3O)c(C)c2)ccc1N=Nc1ccc2c(S(=O)(=O)O)cc(S(=O)(=O)O)c(N)c2c1O`: the Potency entry is “inactive”. As for `O=P(O)(O)O`, the Potency result was “inactive”. For the molecule `CN(CCO)CC(O)Cn1cnc2c1c(=O)n(C)c(=O)n2C` (stereo not given) (tested in a mixture with another compound), the Potency result was “inactive”. On to `O=C(O)Cc1cc(I)c(Oc2ccc(O)c(I)c2)c(I)c1`, for which the Potency entry is “inactive”. `COC1=C(OC)C(=O)C(C/C=C(\C)CC/C=C(\C)CC/C=C(\C)CC/C=C(\C)CC/C=C(\C)CC/C=C(\C)CC/C=C(\C)CC/C=C(\C)CC/C=C(\C)CCC=C(C)C)=C(C)C1=O`: the Potency entry was “inactive”. With `CN=C1C=CC(=C(c2ccc(N(C)C)cc2)c2ccc(N(C)C)cc2)C=C1`, the Potency is 708 nM (active). Consider `CCOc1ccc(S(=O)(=O)O)c2cccnc12`, for which the Potency entry is “inactive”. As for `FC(F)(F)COCC(F)(F)F`, the entry is “inactive”. As to `O=C(O)[C@H]1C(=CCO)O[C@H]2CC(=O)N12`, the Potency result was “inactive”. In the case of `CC1CC(O)CC(C)(C)C1` (stereo not given) it was “inactive”. As for `Cc1ncc(C[n+]2csc(CCOP(=O)(O)O)c2C)c(N)n1`, the entry is “inactive”; as for `CCCCO`, “inactive”; as for `CCOC(=S)SSC(=S)OCC`, “inactive”. `N[C@H](CC(=O)O)C(=O)O`: the Potency entry is “inactive”. In the case of `CCC(C(=O)NC(N)=O)c1ccccc1` (stereo not given), the Potency result was “inactive”. As to `CCN(CC)CCOC(=O)c1cccnc1`, the Potency entry was “inactive”. In the case of `NC(=S)NS(=O)(=O)c1ccc(N)cc1` it was “inactive”.
